Values joined by “and” are separate entries in the source; they are usually repeats but may differ in a detail not shown here. Identical values can stand only once. Compounds without any hit were thinned out: in the full panel of roughly 83,000, 20% have a hit.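 Activity criterion: percent growth below 10, measured after cells in 96-well plates were exposed to a single compound concentration for 48 hours.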 Unmarked numbers belong to inactive results.
test system: ACHN renal; test: NCI-60 one-dose screen, 48 h (100 = growth as untreated, 0 = no growth, -100 = all killed); conditions: 10 µM unless noted

Row | Compound | growth
1 | CC1(c2ccc3ccccc3c2)CCC(=O)O1 (stereo not given) | 101%
2 | CC1=C(/C=C/C(C)=C/C=C/C(C)=C/C=N/NC(=S)NC(=S)N/N=C/C=C(C)/C=C/C=C(C)/C=C/C2=C(C)CCCC2(C)C)C(C)(C)CCC1 | 38.9% and 10.2%
3 | CCCCOc1cc(C(=O)NCCN(CC)CC)c2ccccc2n1 | 90.1% and 99.7%
4 | COc1cc2c(c(OC)c1OC)-c1ccc(OC)c(=O)cc1[C@@H](NC(C)=O)CC2 | 27.8% and 27.2% and 30.5%
5 | CN1CCN(c2ccc3nc(-c4c(N)c5c(F)cccc5[nH]c4=O)[nH]c3c2)CC1 | 17.8% and 18%

— PubChem BioAssay (NCI)
